Results filed as inconclusive are left out. A call without a number means that no potency is given here. Calls of active or inactive are those of the source. Calls follow the shape of the dose curve; as a rule, active = well fitted activation curve with a large enough effect; inconclusive = small, poorly fitted or top-dose-only effect; inactive = flat fitted curve, though single readings scatter.
Test: Primary redox qHTS assay for identification of artifact compounds. (AID 1845223)
Conditions: Amplex Red/HRP redox cycling with DTT, fluorescence; series mostly up to 53.8 µM
Summary of the method: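 Redox-cycling detection via DTT (250 uM final) oxidation coupled to Amplex Red (25 uM)/HRP (250 mU/mL) in HBSS. 15 min preincubation plus 30 min after DTT, room temperature. Ex/Em 525/598 nm; 4-parameter Hill fit against DMSO and 10 uM DA3003.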
With `Cc1cc(Nc2nc(N[C@@H](C)c3ccc(F)cc3)c(C#N)cc2F)n[nH]1` the Potency was “inactive”. With `COc1cccc(-c2ccc(NC(=O)C3=C(C(=O)O)CCC3)c(F)c2)c1` the Potency was “inactive”. In the case of `CC(C)Nc1cc(C(F)(F)F)cc2nc(NC(=O)c3cccnc3)nn12`, the Potency is reported as “inactive”. For `CC(C)c1cc(-c2n[nH]c(=O)n2-c2ccc3c(ccn3C)c2)c(O)cc1O`, the Potency was “inactive”. For `Nc1nccc(Oc2ccc(NC(=O)c3c[nH]cc(-c4ccc(F)cc4)c3=O)cc2F)c1Cl`, the Potency was “inactive”. For `COc1cc(-c2nn(C3CCC(N4CCN(C(C)=O)CC4)CC3)c3ncnc(N)c23)ccc1NC(=O)c1cc2ccccc2n1C` (stereo not given), the Potency was “inactive”. For `Clc1cccc(-c2nnnn2Cc2cccnc2)c1Cl`, the Potency was “inactive”. With `CNC(=O)c1ccc(-c2cnc3ncc(Cc4ccc5ncccc5c4)n3n2)cc1F` the Potency was “inactive”. For `CCNC(=O)Nc1ccc2ncc(Nc3ccc(C)cc3)nc2n1`, the Potency was “inactive”. With `CC(C)(C)c1cc(NC(=O)Nc2ccc(-c3cn4c(n3)sc3cc(OCCN5CCOCC5)ccc34)cc2)no1` the Potency was “inactive”. With `COc1ccc2c(c1)CC[C@@H](CN(C)CC(=O)O)[C@H]2c1ccccc1` the Potency was “inactive”. In the case of `Cc1cn2cc(C(=O)N(C)CCO)cc(N[C@@H]3CCOc4cccc(C)c43)c2n1`, the Potency is reported as “inactive”. In the case of `Cn1c(=O)n(-c2ccc(C(C)(C)C#N)cc2)c2c3cc(-c4cnc5ccccc5c4)ccc3ncc21`, the Potency is reported as “inactive”. With `C=CC(=O)Nc1cccc(Oc2nc(Nc3ccc(N4CCN(C)CC4)cc3OC)ncc2Cl)c1` the Potency was “inactive”. With `CN(C)CC(C)(C)CNc1nn2c(-c3ccccc3)nnc2cc1C1CCC1` the Potency was “inactive”. In the case of `NC(=O)c1c(OCc2c(F)cc(Br)cc2F)nsc1NC(=O)NCCCCN1CCCC1`, the Potency is reported as “inactive”. In the case of `CC1(C)CC(=O)c2c(C(F)(F)F)nn(-c3ccc(C(N)=O)c(NC4CCC(OC(=O)CN)CC4)c3)c2C1` (stereo not given), the Potency is reported as “inactive”. For `C=CC(=O)Nc1cccc(Oc2nc(Nc3ccc(N4CCN(C)CC4)cc3)ncc2Cl)c1`, the Potency was “inactive”. For `Nc1cccc(-c2cc3c(Oc4cccc(O)c4)ncnc3[nH]2)c1`, the Potency was “inactive”. In the case of `O=c1c2ccccc2nc2n1CCc1c-2[nH]c2ccccc12`, the Potency is reported as “inactive”. For `C[C@]12CC[C@H](O)CC1=CCC1C2CC[C@]2(C)C(n3cnc4ccccc43)=CCC12` (stereo not given in full), the Potency was “inactive”. With `OCc1ccc(-c2ccc(-c3ccc(CO)s3)o2)s1` the Potency was “inactive”. With `Clc1ccc2ncc(-c3cccc(NC4CNC4)n3)n2c1` the Potency was “inactive”. In the case of `CC1(C)CCC(c2ccc(Cl)cc2)=C(CN2CCN(c3ccc(C(=O)NS(=O)(=O)c4ccc(N[C@H](CCN5CCOCC5)CSc5ccccc5)c(S(=O)(=O)C(F)(F)F)c4)cc3)CC2)C1`, the Potency is reported as “inactive”. In the case of `Clc1cccc(-n2nnnc2NCc2ccccc2Oc2ccccn2)c1Cl`, the Potency is reported as “inactive”. In the case of `COc1cc2c(Nc3ccc(NC(=O)c4ccccc4)cc3)ncnc2cc1OCCCN1CCOCC1`, the Potency is reported as “inactive”. With `CC(C)c1noc(N2CCC(COc3ccc(-c4ccc(S(C)(=O)=O)cc4)nc3)CC2)n1` the Potency was “inactive”. With `CS(=O)(=O)c1ccc(-c2cnc(N)c(C(=O)Nc3ccccc3)n2)cc1` the Potency was “inactive”. In the case of `NCC(=O)Nc1ccc(-n2nc(C(F)(F)F)cc2-c2ccc3c(ccc4ccccc43)c2)cc1`, the Potency is reported as “inactive”. With `NC(=O)c1cccc2cn(-c3ccc([C@@H]4CCCNC4)cc3)nc12` the Potency was “inactive”. In the case of `C1Cc2[nH]nc(-c3nn[nH]n3)c2C1`, the Potency is reported as “inactive”. For `O=C(O)CCCc1c[nH]c2ccccc12`, the Potency was “inactive”. In the case of `C[C@]1(CO)CN(c2cc(C(=O)Nc3ccc4c(c3)-c3c(c(C(N)=O)nn3-c3ccc(F)cc3)CC4)c(Cl)cn2)C[C@@]1(C)CO`, the Potency is reported as “inactive”. In the case of `NC1(Cc2ccc(Cl)cc2)CCN(c2ncnc3[nH]ccc23)CC1`, the Potency is reported as “inactive”. With `CCCNC(=O)Nc1ccc(Oc2ncnc3cc(OC)c(OC)cc23)cc1Cl` the Potency was “inactive”.

From PubChem BioAssay (NCATS)
